Screening data from PubChem BioAssay.
Dyrk1A ADPGlo – blocks rat Dyrk1A kinase activity; Q63470; ADP-Glo luminescence, NFATc1 peptide; inhibition, % at 12.5 µM; actives 0.43% (n = 310,000); AID 504441; in the data active = inhibition above about 50%;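 also: plate controls were vehicle with enzyme for no effect and no enzyme for full effect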
HSF1 inhib – HSF1 inhibition; NIH3T3-HGL HSE-luciferase, MG132-induced, luminescence 8 h; hits give low values; activity change, negative = inhibition, % at 7.5 µM (by protocol); actives 0.77% (n = 300,000);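 active = more than half of replicate wells show activity change below -50%, luminescence cut by over half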;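 also: luciferase reports HSF-1 transcriptional activity via heat shock element; 0% = median of DMSO wells and -100% = zero luminescence signal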
HSF1 activator – increases HSF-1 driven luciferase reporter signal; actives 1.7% (n = 300,000); activation, % at 9 µM; AID 504408; NIH3T3-HGL HSF-1 luciferase reporter, MG132, 8 h; 100% = twice DMSO control signal;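 active = mean replicate activation of at least 50% with a set share of replicates each reaching 50%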;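 also: 0% = median of the neutral control wells and 100% = twice that signal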
GC-A act – GC-A (human) enzyme activation; P16066; HEK293 GC-A cells, cGMP TR-FRET, EC30 ANP; 0% at EC30 ANP, 100% saturating ANP; activation, % at 10 µM; actives 0.14% (n = 370,000); in the data active = activation above about 40%
Target sequence (P16066 whole entry, looked up): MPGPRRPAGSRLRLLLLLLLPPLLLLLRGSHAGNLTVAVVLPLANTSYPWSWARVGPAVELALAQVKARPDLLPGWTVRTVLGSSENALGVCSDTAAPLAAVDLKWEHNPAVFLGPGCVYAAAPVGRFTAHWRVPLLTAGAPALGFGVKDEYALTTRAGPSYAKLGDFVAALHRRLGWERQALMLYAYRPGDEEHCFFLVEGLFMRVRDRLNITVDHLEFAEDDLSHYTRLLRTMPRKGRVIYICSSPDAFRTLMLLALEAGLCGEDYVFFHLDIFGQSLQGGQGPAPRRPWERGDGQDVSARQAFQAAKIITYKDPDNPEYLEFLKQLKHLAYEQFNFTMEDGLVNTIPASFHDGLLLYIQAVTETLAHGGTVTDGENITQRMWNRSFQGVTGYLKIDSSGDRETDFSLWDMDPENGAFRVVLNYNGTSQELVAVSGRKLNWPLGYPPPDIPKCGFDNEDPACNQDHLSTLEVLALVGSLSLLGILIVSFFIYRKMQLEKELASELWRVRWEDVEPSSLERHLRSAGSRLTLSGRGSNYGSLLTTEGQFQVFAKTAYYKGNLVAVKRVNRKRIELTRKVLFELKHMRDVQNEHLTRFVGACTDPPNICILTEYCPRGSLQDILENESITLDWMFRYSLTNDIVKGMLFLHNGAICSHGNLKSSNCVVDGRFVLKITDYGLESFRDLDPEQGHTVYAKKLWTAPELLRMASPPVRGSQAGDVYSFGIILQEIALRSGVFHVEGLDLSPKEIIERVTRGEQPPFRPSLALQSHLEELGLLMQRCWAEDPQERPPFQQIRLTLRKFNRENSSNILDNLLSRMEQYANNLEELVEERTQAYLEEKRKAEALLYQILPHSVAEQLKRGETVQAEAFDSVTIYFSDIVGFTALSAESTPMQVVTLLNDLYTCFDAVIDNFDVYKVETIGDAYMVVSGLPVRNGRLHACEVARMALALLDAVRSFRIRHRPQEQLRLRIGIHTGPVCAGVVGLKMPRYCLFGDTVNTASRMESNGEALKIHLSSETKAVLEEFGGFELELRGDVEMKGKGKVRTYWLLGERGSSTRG
aDG glyco up – increases alpha dystroglycan glycosylation; activation, % at 10 µM; AID 624168; Pro5-aDG cells, alpha-DG glycosylation AlphaScreen (IIH6); 0% Pro5, 100% B10-LARGE cell signal; actives 0.22% (n = 360,000);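 active = activation of at least 8% versus controls, or a plate z-score of at least 8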;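 also: Pro5 are CHO cells carrying HIG-tagged alpha-DG that lacks glycosylation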
NPR2 activator – GC-B (human) receptor activation. HEK293-GC-B cells, CNP EC30, cGMP TR-FRET; 0% at EC30 CNP, 100% saturating CNP. activation, % at 10 µM. actives 0.11% (n = 370,000);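 active = activation at 10 µM reaching about 35% in either raw or pattern-adjusted values, limit read from the data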
Numbers without * were called inactive; ? = inconclusive; nt = not tested or not shown. Compounds with a hit are over-represented: about 2.5% of the library has one in this group of screens.

SMILES	Dyrk1A ADPGlo	HSF1 inhib	HSF1 activator	GC-A act	aDG glyco up	NPR2 activator
CC(=O)N(/N=C1\Sc2ccccc2C1=O)c1ccc(C)cc1C	nt	-85.5*	-89.0	-5.2	-0.2	-2.6
COc1ccc(Nc2nc(N)nc(CSc3nccn3C)n2)cc1	-30.6	8.9	54.9*	1.6	-0.2	4.3
Cn1c(=O)c2c(nc(NCC3CCCO3)n2Cc2cccc(Br)c2)n(C)c1=O (stereo unspecified)	-0.5	-5.0	-8.6	32.1	-0.3	37.7*
COc1cc(OC)cc(C(=O)OCC(=O)c2ccc(S(=O)(=O)N3CCCCC3)cc2)c1	-0.8	nt	nt	-3.4	0.2	0.3
COc1ccc(CCNC(=O)CSc2ccc(-c3ccco3)nn2)cc1	nt	-68.5*	-76.3	3.3	0.0	0.1
CC(C)CNS(=O)(=O)c1cc(C(=O)OCC(=O)c2ccc3c(c2)OCCO3)c(Cl)cc1Cl	-0.6	21.5	69.1*	5.0	0.2	7.7
COc1ccccc1N(C(=O)CCl)c1cn(C(C)=O)c2ccccc12	-13.7	-76.0*	-75.3	-9.9	-0.3	-6.3
C=CC[n+]1c(-c2ccc(OC)c(OC)c2)csc1NNC(=O)Nc1ccccc1	-3.3	-2.5	-3.7	-0.4	1.4	-1.2
Cc1ccc(S(=O)(=O)NNC(=O)c2sc3nc(C)cc(C)c3c2-n2cccc2)cc1	-1.0	29.8	73.0*	-1.8	-0.5	-1.1
O=C(Nc1cccc(F)c1)N1CCC(n2c(=O)[nH]c3ccccc32)CC1	-1.0	0.1	0.0	0.5	-0.1	-2.1
CCS(=O)(=O)c1nc(S(=O)(=O)c2ccc(C)cc2)c(N2CCC(C)CC2)s1	-0.7	-88.9*	-91.5	1.3	-0.4	1.9
Cc1cccc(NC(=O)CSc2nc3c([nH]c4ccccc43)c(=O)n2C)c1	-3.4	5.7	0.5	8.9	-0.1	-1.2
CCN(CCNC(=O)CCCn1nc(C)n2c(cc3sccc32)c1=O)c1ccccc1	7.9	49.2	74.0*	-22.3	-0.4	-17.4
COc1cc(/C=C2/CCC/C(=C\c3cc(O)c(OC)c(Cl)c3)C2=O)cc(Cl)c1O	5.4	168.1	204.1*	-12.0	-0.3	-11.9
COc1ccc(/C(O)=C2/C(=O)C(=O)N(CC3CCCO3)C2c2cccc(O)c2)cc1 (stereo unspecified)	3.4	-9.7	-3.4	4.5	-0.1	-0.5
COc1ccc(C=O)cc1CN1CCCN(Cc2ccc(Cl)cc2)S1(=O)=O	-7.7	-80.3*	-84.1	-0.8	0.2	-0.4
CN(C)C(=S)SCC(=O)Nc1ccc(Cl)cc1Cl	4.9	27.8	61.4*	-0.8	-0.1	-1.2
CC(NC(=O)c1ccc([N+](=O)[O-])o1)C12CC3CC(CC(C3)C1)C2 (stereo unspecified)	-3.9	22.3	?	-2.3	0.0	0.5
COc1ccc(C(=O)Nc2ccccc2C(N)=O)cc1	12.6	8.3	19.5	3.1	-0.1	-6.4
COc1cc(NS(=O)(=O)c2ccc(NC(=S)NC(=O)/C=C/c3ccc(OC)c(OC)c3)cc2)ncn1	-6.1	-55.0*	-65.1	-7.7	0.4	-3.0
Cc1ccc(NC(=O)c2cc(S(=O)(=O)N(C)C)ccc2N2CCCC2)cc1S(=O)(=O)N(C)C	-2.1	0.8	-5.6	37.2	0.0	38.4*
CCSC1(SCC)N=C(N)C2(C#N)C(c3ccc(OC)c(OC)c3OC)C12C#N (stereo unspecified)	4.4	149.0	197.8*	-10.1	0.1	-7.4
CCNc1nc2c(c(=O)n(Cc3ccccc3)c(=O)n2C)n1Cc1ccccc1	-2.3	3.4	29.3	39.9	0.1	40.2*
CN(C)CCNC(=O)c1ccc(COc2ccc(Cl)cc2Cl)cc1	10.1	7.5	3.3	47.1*	4.9	-8.7
CCOc1ccccc1CN1CCN(Cc2cn(C)nc2-c2ccccc2)CC1CCO (stereo unspecified)	-2.0	43.2	82.4*	-15.9	-0.2	-13.5
CCCC1CCC2(CC1)CCC2OC(=O)Nc1ccccc1OC (stereo unspecified)	nt	nt	nt	-4.9	nt	-0.5
O=C(NCCC1CCCCN1S(=O)(=O)c1ccccc1)C(=O)Nc1ccccc1F (stereo unspecified)	16.7	6.8	10.1	3.0	-0.1	1.1
Cc1ccc(NC(=O)COC(=O)C2CC3C=CC2C3)cc1S(=O)(=O)N1CCCCC1 (stereo unspecified)	-11.3	32.9	62.9*	2.4	-0.1	0.0
Cc1ccc(NC(=O)Nc2c(C)n(C)n(-c3ccccc3)c2=O)cc1	-7.7	-7.3	8.9	3.1	0.0	2.0
